Experimental data reported in PubChem BioAssay (NCI).
This is part of a sample that, as a whole, favours compounds with a hit. Of some 79,000 tested, about 15% had one in any assay. Calls of active or inactive are those of the source. No stated cut-off is given here; in the data, active means growth inhibition above about 70%; inactive means the rest.

How the values were obtained:
[1] = NCI Yeast Anticancer Drug Screen. Data for the rad50 strain (AID 155);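 further: 0% = growth of vehicle-only cultures of the same strain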; details: S. cerevisiae rad50 strain growth inhibition; at 50.0 µM; active compounds read high
Outline: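 Compounds were tested on a yeast strain with an engineered DNA damage repair alteration; the reported value is growth inhibition normalised to vehicle treatment.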

[2] = NCI Yeast Anticancer Drug Screen. Data for the mec2-1 strain (AID 157); details: S. cerevisiae mec2-1 strain, at 50.0 µM, active compounds read high
Outline: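 Readout is yeast growth inhibition, normalised to vehicle-treated controls, in the mec2-1 strain exposed to compound.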

[3] = NCI Yeast Anticancer Drug Screen. Data for the sgs1 mgt1 strain (AID 161);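 further: 0% = growth of cultures given vehicle only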; details: S. cerevisiae sgs1 mgt1 strain, at 50.0 µM, active compounds read high
Outline: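 Percent growth inhibition was derived by comparing compound-exposed mutant yeast with vehicle-exposed cultures. The strain carries alterations in DNA damage repair.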

[4] = NCI Yeast Anticancer Drug Screen. Data for the cln2 rad14 strain (AID 165);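 further: 0% = growth equal to vehicle treated cultures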; details: S. cerevisiae cln2 rad14 strain, at 50.0 µM, active compounds read high
Outline: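 Relative to vehicle controls, growth inhibition of compound-treated cln2 rad14 yeast was recorded.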

[5] = NCI Yeast Anticancer Drug Screen. Data for the bub3 strain (AID 167); details: S. cerevisiae bub3 mutant strain, at 50.0 µM, active compounds read high
Outline: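 Growth of a checkpoint-deficient yeast mutant is measured after compound exposure. Values represent inhibition relative to vehicle.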

[6] = NCI Yeast Anticancer Drug Screen. Data for the mlh1 rad18 strain (AID 175); details: S. cerevisiae mlh1 rad18 strain growth inhibition; at 50.0 µM; active compounds read high
Outline: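 Test agents were incubated with a yeast strain of defined genotype (DNA damage repair defect). Inhibition of growth was derived by comparison with vehicle-exposed cultures.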

Measured: growth inhibition

CC1=C(C(=O)O)CCc2ccccc21
inactive: [1] 40.7% | [2] -11.5% | [3] 19.9% | [4] 13.7% | [5] 15% | [6] 36.8%

O=Cc1ccnc2ccccc12
inactive: [1] 0.9% | [2] 1% | [3] 6.25% | [4] 4% | [5] -3.55% | [6] 6.85%

CCCCNC(=O)C1CCC(CC2CCCCC2)CC1 (stereo not given)
inactive: [1] 22.8% | [2] 28.7% | [3] 12.5% | [4] -3.3% | [5] 18.4% | [6] 10.6%

COc1cc(/C=C/C(=O)N[C@@H]2C(=O)N3[C@@H]2SC(C)(C)[C@@H]3C(=O)O)ccc1O
inactive: [1] -7.45% | [2] -11.2% | [3] -7.9% | [4] -1.55% | [5] -15.2% | [6] 6.65%

COC(C)CCOC(=O)c1cccc(C)c1 (stereo not given)
inactive: [1] 9% | [2] -6.8% | [3] 3.8% | [4] -24% | [5] 24.8% | [6] 1.9%

CCC1(CC)C(=O)N=C(c2ccccc2)N1C
inactive: [1] -5.55% | [2] -5.75% | [3] 8.15% | [4] -16% | [5] -2.3% | [6] -10.7%

Nc1ccc(N)c(N)c1
inactive: [1] 26.3% | [2] 53.1% | [3] 31.4% | [4] -31.2% | [5] -4.9% | [6] 6.8%

CC(=O)Nc1ccc(C=O)s1
inactive: [1] -0.65% | [2] 6% | [3] -15.4% | [4] -36.2% | [5] 1.65% | [6] -0.4%

N#Cc1nc(CCCCCN2C(=O)c3ccccc3C2=O)oc1N
inactive: [1] -8.9% | [2] 9.2% | [3] -23.1% | [4] -4.1% | [5] -28.6% | [6] -68.8%

Cc1ccc(S(=O)(=O)C/C(=N\Nc2ccc([N+](=O)[O-])cc2[N+](=O)[O-])c2ccccc2)cc1
inactive: [1] 38.4% | [2] -9.45% | [3] 17.6% | [4] 12.4% | [5] -0.25% | [6] 18.7%

O=C1OC(=O)C2C1C1CCC2C1(c1ccccc1)c1ccccc1 (stereo not given)
inactive: [1] 22.5% | [2] -0.95% | [3] 31.4% | [4] -4.7% | [5] -0.05% | [6] -2.85%

O=C(O)CNC(=O)c1cccc(Cl)c1
inactive: [1] 12.4% | [2] 12.3% | [3] 14.7% | [4] 13.3% | [5] 16.9% | [6] 14.6%

CCOC(=O)c1nc(C)oc1C(=O)OCC
inactive: [1] 0.85% | [2] -12.9% | [3] -14.6% | [4] -13.9% | [5] -7.3% | [6] -3.85%

CC(=O)N(C(C)=O)c1cc2c3c(c1)CCCN3CCC2
inactive: [1] 2.2% | [2] -40.8% | [3] -22.1% | [4] -36.8% | [5] -16.1% | [6] -1.6%

O=C1OC2c3ccccc3C3CC(=O)C2C13 (stereo not given)
inactive: [1] 10.2% | [2] -5.7% | [3] 9.35% | [4] 6.25% | [5] 1.25% | [6] 7.65%

COc1ccc(-c2nc(SCC(=O)O)n(-c3ccccn3)c2-c2ccc(OC)cc2)cc1
active: [1] 70.7% | [3] 82.3% | [4] 83.7% | [6] 77.7%
inactive: [2] 66.5% | [5] 42.9%

Cn1c2c(c(=O)c3c4[nH]c5c(c(=O)c4ccc31)CCCC5)CCCC2
inactive: [1] -10.2% | [2] 3.7% | [3] -15.1% | [4] -5.65% | [5] -4.95% | [6] 3.6%

O=c1[nH]c2ccccc2nc1/C=C\NC(=S)Nc1cc(Cl)ccc1Cl
inactive: [1] -45.5% | [2] -32.1% | [3] -44.1% | [4] -14.8% | [5] -30.6% | [6] -40.1%

CC(C)C(CNC(=O)c1ccc([N+](=O)[O-])cc1)(C(C)C)C(C)C
inactive: [1] -2.6% | [2] -36.2% | [3] -3.85% | [4] -3.7% | [5] 17.8% | [6] -1.65%

CCCCCCCCCCCCCCCC/C=C\CCCCCCCCCCCCCCCCC
inactive: [1] -7.8% | [2] -18.1% | [3] -0.85% | [4] 17.3% | [5] 2.25% | [6] -13.1%

COc1ccc(C2c3cc4c(cc3OC(NNS(=O)(=O)c3ccc(C)cc3)C2C)OCO4)cc1 (stereo not given)
inactive: [1] -22.4% | [2] 12.9% | [3] 9.55% | [4] 4.4% | [5] -5.1% | [6] 34.2%

C[Si](C)(C)CSC#N
inactive: [1] -16.6% | [2] 6.45% | [3] 12.5% | [4] 4.65% | [5] 2.75% | [6] 11.5%

O=C(Nc1ccc(S(=O)(=O)N2CCCCC2)cc1)OC1CCCCCC1
inactive: [1] 10.1% | [2] 1.1% | [3] -8.5% | [4] 14.5% | [5] -4.05% | [6] 10.6%

Cc1ccc2nc(N(C)C)nc(N)c2c1
inactive: [1] -7.95% | [2] 2.05% | [3] -5.45% | [4] -7.85% | [5] -8.3% | [6] -6.2%

S=C(NCc1ccc(Cl)cc1Cl)Nc1ccccc1
active: [2] 73% | [3] 75.8% | [6] 72.5%
inactive: [1] 23.1% | [4] -1.8% | [5] 64.7%

NCCc1ccc(O)c(O)c1
inactive: [1] -4.4% | [2] -4.2% | [3] -1.55% | [4] 4.25% | [5] -1.45% | [6] 1.85%

CCN1CCC(O)(C(C(=O)O)c2ccccc2)CC1 (stereo not given)
inactive: [1] 3.45% | [2] -27% | [3] -35% | [4] -28.8% | [5] -38.7% | [6] 2.4%

CCOC(=O)c1c(SC(=O)c2ccc(C(C)(C)C)cc2)n(-c2ccccc2)c(=S)n(-c2ccccc2)c1=O
inactive: [1] 31.1% | [2] 0.55% | [3] 26.8% | [4] 6.45% | [5] 40% | [6] 18.9%

Cc1cc(S(=O)(=O)Nc2nc(N)nc(N(C)C)n2)c(S)cc1Cl
inactive: [1] 1.4% | [2] -17.2% | [3] -3.5% | [4] 1.9% | [5] -46% | [6] 15.1%

O=S(=O)(c1ccccc1)N1CCC1c1ccccc1 (stereo not given)
inactive: [1] -11.3% | [2] -3.9% | [3] -8.8% | [4] 21.9% | [5] 9.3% | [6] 0.8%

Cc1ccc(COC(=O)Nc2ccc(C)c(NC(=O)OCc3ccc(C)cc3)c2)cc1
inactive: [1] 14.4% | [2] -1.15% | [3] 11.7% | [4] -2.9% | [5] -3.8% | [6] 30.1%

Cc1ccccc1C(OCCN(C)C)c1ccccc1 (stereo not given)
inactive: [1] -46.2% | [2] -44.8% | [3] -44% | [4] -6.65% | [5] -39% | [6] -28.1%

COc1ccc(CCCCC(=O)O)cc1
inactive: [1] -12.1% | [2] -3.4% | [3] -0.65% | [4] -2.7% | [5] -7.55% | [6] -9.1%

CC(=O)OCC(=O)[C@@]1(O)CC[C@H]2[C@@H]3CC[C@H]4[C@H](Br)C(=O)CC[C@]4(C)[C@H]3C(=O)C[C@@]21C
inactive: [1] -20.1% | [2] -33.1% | [3] -11.3% | [4] -12.8% | [5] -8.1% | [6] -23.9%

CCCCN=C1NC(N)=NC(C)(C)N1
inactive: [1] -0.1% | [2] -0.35% | [3] -0.75% | [4] -37.5% | [5] -13.3% | [6] -18.9%

CCCCCCCCCC(=O)N/N=C/c1c[nH]c2ccccc12
inactive: [1] 0.95% | [2] 28.4% | [3] 20.7% | [4] -8.75% | [5] 29.1% | [6] 21.9%

COc1cc(C2c3cc4c(cc3OC(C)(N3CCCC3)C2C)OCO4)cc(OC)c1OC (stereo not given)
inactive: [1] -25.4% | [2] 6.95% | [3] -9.8% | [4] 14.2% | [5] -2.55% | [6] 0.25%

CC(=O)Nc1c(Cl)cccc1[N+](=O)[O-]
inactive: [1] -25.1% | [2] -18.8% | [3] -4.75% | [4] -26.4% | [5] -5.8% | [6] 5.85%

O=C(CCc1ccc(O)c(O)c1)NCCc1cc(O)cc(OCc2ccccc2)c1
inactive: [1] 9.45% | [2] -6.65% | [3] -10.6% | [4] -19.1% | [5] -44.3% | [6] -73.5%

CCC(C(=O)c1ccccc1)[n+]1ccccc1 (stereo not given)
inactive: [1] -4.55% | [2] -16% | [3] -6.7% | [4] -15.6% | [5] 13.2% | [6] 3.05%
